TGFb SMAD3 inh = qHTS for Inhibitors of TGF-b | HepG2 CAGA-GFP TGF-b/SMAD3 reporter, GFP fluorescence, 18 h; TGF-beta stimulated, 500 pg/mL final | Potency, µM (titrated, usually from 46.1 µM), for inactives: at the highest dose activity, negative = inhibition, hits mostly inhibitors | actives 1.2% (n = 410,000); also: potency is read from the fitted curve at half-maximal effect; % is scaled to controls: 0 for no effect and ±100 for the full control effect; nearly all actives have a fitted effect of over 65% in size
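Read-out: total well GFP (ex488/em500-530) summed from mean per-cell fluorescence. Cells: HEPG2 CAGA-GFP, 1% FBS DMEM, 18 h at 37 degrees C with 500 pg/mL final TGF-beta. Unstimulated wells served as the full-inhibition control; stimulated DMSO wells = 0%.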
TDP1 inh = qHTS Assay for Inhibitors of Tyrosyl-DNA Phosphodiesterase (TDP1); Potency, µM (doses to about 130 µM), inactives show at the highest dose activity change, negative = inhibition, hits mostly inhibitors; recombinant TDP1, AlphaScreen DNA substrate cleavage; actives 0.28% (n = 350,000); Tyrosyl-DNA phosphodiesterase 1 (Homo sapiens), Q9NUW8; also: potency is read from the fitted curve at half-maximal effect; % is scaled to controls: 0 for no effect and ±100 for the full control effect; nearly all actives have a fitted effect of over 40% in size
Target sequence (Q9NUW8 whole entry, looked up): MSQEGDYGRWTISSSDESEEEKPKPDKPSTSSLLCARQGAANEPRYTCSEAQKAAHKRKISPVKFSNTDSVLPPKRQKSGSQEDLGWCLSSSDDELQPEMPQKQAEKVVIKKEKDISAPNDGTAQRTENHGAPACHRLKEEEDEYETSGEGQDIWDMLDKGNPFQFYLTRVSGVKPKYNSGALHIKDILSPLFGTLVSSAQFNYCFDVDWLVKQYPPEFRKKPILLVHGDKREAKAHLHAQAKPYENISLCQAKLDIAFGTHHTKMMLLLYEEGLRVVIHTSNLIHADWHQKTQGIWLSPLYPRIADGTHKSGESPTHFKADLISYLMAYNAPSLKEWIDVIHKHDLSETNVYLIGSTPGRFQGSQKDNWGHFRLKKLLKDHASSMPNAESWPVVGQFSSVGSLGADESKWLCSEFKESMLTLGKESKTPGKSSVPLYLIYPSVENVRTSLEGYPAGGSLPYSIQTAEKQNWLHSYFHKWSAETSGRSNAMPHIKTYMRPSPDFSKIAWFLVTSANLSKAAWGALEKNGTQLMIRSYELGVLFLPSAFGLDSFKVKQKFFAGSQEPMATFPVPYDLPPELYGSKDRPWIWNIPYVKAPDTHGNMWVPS
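Tdp1 1 nM final; 15 min RT w/ cpd; substrate 15 nM, 5 min; beads 10 ug/ml, 10 min; AlphaScreen read. Neg ctrl: no enzyme.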
TDP1 cell CPT = qHTS for Inhibitors of human tyrosyl-DNA phosphodiesterase 1 (TDP1): qHTS in cells in presence of CPT. chicken DT40 Tdp1-/-;hTDP1 cells + 20 nM CPT, ATP luminescence, 48 h. Potency, µM (highest dose often 46.2 µM), inactives show at the top dose activity change, negative = growth inhibition, most hits filed as inhibitors. actives 12% (n = 420,000); also: potency is read from the fitted curve at half-maximal effect; % is scaled to controls: 0 for no effect and ±100 for the full control effect; nearly all actives have a fitted effect of over 55% in size
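Chicken DT40 Tdp1-/- cells stably complemented with human TDP1 were seeded at 400 cells/well in medium containing 20 nM camptothecin, exposed to pin-transferred compounds, and grown at 37 °C for at least 48 hr. Viability was read as ATP luminescence.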
HepG2 tox = qHTS for Inhibitors of TGF-b: Cytotox Counterscreen | HepG2 CAGA-GFP viability, ATP luminescence, 18 h | Potency, µM (series often up to 46.1 µM), inactives show top-dose activity change, negative = cytotoxicity, hits mostly cytotoxic | actives 0.76% (n = 410,000); also: potency is read from the fitted curve at half-maximal effect
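CellTiter-Glo luminescence gave cytotoxicity after 18 hours at 37 degrees C. The cells were HepG2 CAGA-GFP in 1% FBS DMEM, stimulated with 500 pg/mL TGF-beta after compound addition. %Activity was normalised to no-cell wells (complete cell-killing) and DMSO (no toxicity), and curves were fitted and classified.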
DT40 TDP1 no CPT = qHTS for Inhibitors of human tyrosyl-DNA phosphodiesterase 1 (TDP1): qHTS in cells in absence of CPT. actives 15% (n = 420,000). DT40 Tdp1-/- hTDP1 cells, no CPT, ATP luminescence, 48 h. AID 686978, 2013. Potency, µM (top dose mostly 46.2 µM), inactives show at the highest dose activity change, negative = growth inhibition, hits mostly inhibitors; also: potency is read from the fitted curve at half-maximal effect; % is scaled to controls: 0 for no effect and ±100 for the full control effect; nearly all actives have a fitted effect of over 55% in size
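Cells were dispensed at 400 per well, compounds added by pin tool, plates incubated ≥48 hr at 37 °C, then CellTiter-Glo added for 30 min at room temperature before luminescence reading. Line: DT40 Tdp1-/- complemented with hTDP1; camptothecin omitted.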
IL-1B inflam inh = qHTS for Inhibitors of Inflammasome Signaling: IL-1-beta AlphaLISA Primary Screen | actives 4.7% (n = 360,000) | activity change, % at 57.5 µM | THP-1 LPS/ATP IL-1B secretion, AlphaLISA, 16 h; active compounds read low; in the data active = activity change below about -50%; inconclusive = mostly about -30% to -49%; also: % is scaled to controls: 0 for no effect and ±100 for the full control effect
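Secreted IL-1B measured by AlphaLISA bead assay after 16 h compound exposure of THP-1 cells; compounds (final up to 57.5 uM) added 1 h before LPS (250 ng/mL) and ATP (1.25 mM) stimulation; lower signal means less secretion.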
Starred values were filed as active, the others as inactive; u = inconclusive; x = no result shown; [ ] = dose if it differs, or a comment. An excerpt weighted towards active compounds, which were near 18% of everything screened. Unless noted, calls follow the shape of the dose curve; as a rule, active = well fitted curve in the direction sought with a large enough effect; inconclusive = small, poorly fitted or top-dose-only effect, or another doubt; inactive = no such curve, though single readings can be large; an effect the other way counts as inactive or inconclusive.

SMILES	TGFb SMAD3 inh	TDP1 inh	TDP1 cell CPT	HepG2 tox	DT40 TDP1 no CPT	IL-1B inflam inh
CC(C)C[C@H]1CN(CCCC[C@H]2CNC(=O)C(=O)N2CCC2CCCCC2)C(=O)C(=O)N1CC1CCCCC1	x	x	16µM*	x	18µM*	-24
O=C(c1ccncc1)N1CCN(c2cccc(C(F)(F)F)c2)CC1	8%	-1%	u	-7%	u	-2
CCOC(=O)C1=CC[C@@H](c2cccc(Br)c2)N(S(=O)(=O)c2ccc(F)cc2)[C@H]1c1cccc(Cl)c1	x	x	21µM*	x	10µM*	11
Cc1cccc(NC(=O)CN(CC2CCCO2)C(=O)c2cc3ccccc3o2)c1C (stereo unspecified)	-10%	0%	u	13%	u	-10
CN1CCN(C2CCCCC2NS(=O)(=O)c2ccc(Cl)cc2)CC1 (stereo unspecified)	-12%	0%	-17%	-6%	5%	0
C/C(=N\NC(N)=S)C1(C)CCCCC1	u	5%	u	0%	13µM*	-2
Nc1cc(Br)cc2c1[nH]c(=O)c1ccccc12	0%	x	u	3%	-19%	0
Nc1ncnc2c1ncn2C1CCCC(CO)O1 (stereo unspecified)	8%	x	0%	10%	-4%	34
C1=Cc2ccccc2/C1=C\c1cc[cH-]c1.[Fe+2].c1cc[cH-]c1	u	x	11µM*	1%	u	x
N#C/C(=C\c1ccc(OCC(N)=O)cc1)c1ccccc1	13%	1%	-18%	1%	-25%	-13
O=C(O)c1ccccc1-c1ccc(/C=C2\SC(=O)N(c3ccccc3)C2=O)o1	-9%	x	-15%	-11%	0%	15
Cc1ccc(CNC(=O)[C@H](C)N2C(=O)N3CCc4c([nH]c5ccccc45)[C@@]3(C)C2=O)cc1	-13%	x	u	-14%	u	37
CSCCC(NS(=O)(=O)c1ccc2c(c1)OCCO2)C(=O)N(C)Cc1ccc(F)cc1 (stereo unspecified)	6%	-3%[0.505 µM]	23µM*	-7%	13µM*	-1
C[C@H](O)CNC(=O)c1[nH]cnc1C(=O)N[C@@H](C)c1ccccc1	15%	x	-2%	1%	-12%	14
Cc1c(C(=O)N2CCN(c3ccc(F)cc3)CC2)sc2ncnc(N3CCN(c4ccccn4)CC3)c12	u	9%	18µM*	-20%	15µM*	-84*
CN(C)c1ccc(/C=N/OC(=O)Nc2ccccc2Cl)cc1	1%	0%	8.2µM*	-17%	15µM*	-18
Cc1cc2c(cc1C)N(C(=O)CCl)CC(=O)N2	u	x	2.3µM*	-86%	2.6µM*	-65*
N#C/C(=C\c1ccc(-c2ccc(C(=O)O)cc2)o1)C(=O)NCC1CCCO1 (stereo unspecified)	10%	56µM*	0%	7%	-27%	-11
C#CCn1c(=NC(=O)CN2C(=O)CCC2=O)sc2cccc(OC)c21	0%	4%	-3%	-17%	u	15
O=C(Nc1nccs1)c1ccc2c(=O)n3c(nc2c1)CCCCC3	0%	0%	u	-21%	16µM*	0
CCOC(=O)c1[nH]c2c(c1-c1ccccc1)C(=O)CC(c1ccc(OC)c(OC)c1)C2 (stereo unspecified)	-13%	1%	u	-14%	u	-17
CC(C)(C)NS(=O)(=O)c1ccc(OCC(=O)NCc2ccco2)cc1	3%	3%	5%	-5%	5%	6
CCOc1ccc(NC(=O)C2CCN(c3nc4ccccc4[nH]3)CC2)cc1	u	5%	u	-7%	23µM*	x

High-throughput results as filed in PubChem.
